Compound activity (PubChem BioAssay)
An excerpt weighted towards active compounds, which were near 13% of everything screened.
HCV inhibitor: blocks hepatitis C virus; Huh7.5.1 HCVcc-Cre infection, luciferase reporter, 44 h; Potency, µM (doses to about 41.8 µM), most hits filed as inhibitors; hit rate 3.4% among 340,000; AID 651820
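Cells (1,000/well) were plated 4 h before compound, then infected with HCVcc-Cre virus (~0.5 moi). After 44 h further culture, infection was read as luciferase luminescence following a 15 min substrate incubation at room temperature.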
Pf growth 48h: P. falciparum growth inhibition at 48 hours (one generation); P. falciparum luciferase growth in erythrocytes, 48 h; Potency, µM (series often up to 28.7 µM), usual class: inhibitors; hit rate 5.9% among 310,000
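Luciferase-expressing parasites in RBCs, 2% Hct / 0.1% parasitemia final; RPMI 1640 + 0.5% Albumax; 37 C, 5% CO2, one generation; luminescence read-out, lower signal = inhibition.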
HCMV antiviral: human cytomegalovirus inhibition. HFF cells, HCMV-luciferase reporter, 72 h; hits give low values. activity change, negative = inhibition, % at 57.5 µM. hit rate 4.5% among 410,000. AID 1259415; in the data active = activity change below about -60%; inconclusive = no clear call, values can overlap the other calls; inactive = above about -39%
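Two-dose cell screen: HFF monolayers treated with compounds and infected with luciferase-expressing HCMV at 1 PFU/cell, 72 h at 37C, then lysed for luciferase measurement.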
Pf growth 96h: inhibits malaria parasite growth, 96 h | P. falciparum luciferase reporter growth, 96 h | Potency, µM (highest dose often 28.7 µM), hits mostly inhibitors | hit rate 6.9% among 320,000
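Compounds incubated with erythrocytes infected by luciferase-expressing P. falciparum (2% hematocrit, 0.05% parasitemia final) for 96 hours, 37 C in 5% CO2. Growth inhibition scored as decreased luciferase luminescence.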
Large screens that a line does not name were inactive; ! = a repeat was not active. Unless noted, calls come from the whole dose curve; as a rule, active = well fitted inhibition curve with a large enough effect; inconclusive = small, poorly fitted or top-dose-only effect, or another doubt; inactive = no such curve, though single readings can be large or run the other way.

N#C/C(=C(/O)COC(=O)CSc1ccc2ccccc2c1)c1nc2ccccc2[nH]1	HCMV antiviral -101.5
Cc1ccc(Cn2nnc3c(=O)[nH]c(C4CCN(S(=O)(=O)c5ccc(S(=O)(=O)NC6CC6)cc5)CC4)nc32)cc1	Pf growth 48h inconclusive, Pf growth 96h 1.47µM
Cc1ccc(Cn2c(=O)n(-c3cccc(C(F)(F)F)c3)c(=O)c3c(C)c(C)sc32)c(C)c1	none (no result: HCV inhibitor, Pf growth 48h, Pf growth 96h)
Cc1[nH]n(-c2ccccc2)c(=O)c1N=Nc1ccc2c(c1)OCO2	none
Cn1cccc1Cc1nnc(SCC(=O)N2CCCC2)n1CCc1ccccc1	Pf growth 96h inconclusive (no result: Pf growth 48h)
CCN(CC)c1ccc(NC(=O)CN2CCN(CC(=O)Nc3ccc(OC)cc3)CC2)cc1	Pf growth 48h inconclusive
O=C1/C(=C\c2ccc(Br)o2)SC(=Nc2ccccc2)N1c1ccccc1	HCV inhibitor inconclusive, Pf growth 48h inconclusive, Pf growth 96h 9.3µM
C[C@H]1CN([C@@H](C)CO)C(=O)c2cc(NC(=O)C3CCCCC3)ccc2O[C@H]1CN(C)C(=O)Nc1ccc2c(c1)OCO2	HCV inhibitor 1µM (no result: Pf growth 48h, Pf growth 96h)
Cc1cccc(OCc2nc3c4c(ncn3n2)-c2ccccc2CC42CCCC2)c1	Pf growth 96h inconclusive
Cc1ccc(S(=O)c2snnc2C)cc1 (stereo unspecified)	none (no result: Pf growth 48h)
CCC1CC(/C(C)=N/NC(N)=O)OC1=O (stereo unspecified)	none
COc1ccccc1/C=N/NC(=O)c1ccc(C)nc1	Pf growth 96h inconclusive
COCCCC1CCN(C(=O)C2CCC(=O)N(CC3CCCCC3)C2)CC1 (stereo unspecified)	Pf growth 96h 1.47µM (no result: HCV inhibitor)
CCCOc1cccc(NC(=O)c2c(-c3ccccc3)noc2C)c1	none
CCc1ccc(S(=O)(=O)/N=C2\C=C(Nc3cccc(C(=O)O)c3)C(=O)c3ccccc32)cc1	HCV inhibitor inconclusive, Pf growth 48h 1.65µM
C=CCNc1nc(Nc2ccc(-c3nc4ccccc4o3)cc2)nc(N2CCOCC2)n1	HCV inhibitor inconclusive, Pf growth 96h 4.7µM (no result: Pf growth 48h)
CCOC(=O)Cc1c(C)nc2c(C#N)c[nH]n2c1=O	none (no result: HCV inhibitor)
CCOc1ccccc1CNCCCSc1nnnn1C	none (no result: HCV inhibitor, Pf growth 48h, Pf growth 96h)
CC(CCc1ccccc1)NC(=O)CSc1n[nH]c(-c2ccc(F)cc2)n1 (stereo unspecified)	HCMV antiviral -65 (no result: HCV inhibitor, Pf growth 48h, Pf growth 96h)
CCN(CC)S(=O)(=O)c1ccc(NCC2COc3ccccc3O2)c([N+](=O)[O-])c1 (stereo unspecified)	HCV inhibitor inconclusive, Pf growth 48h inconclusive, Pf growth 96h inconclusive
CC(C)c1nc(NCCO)c(C#N)c2c1CCCC2	HCV inhibitor inconclusive, HCMV antiviral -65.7
Cc1nc2nc(SCC(=O)NCCCN3CCCCCC3)nn2c(C)c1Cc1ccccc1Cl	HCV inhibitor inconclusive, HCMV antiviral active
CCC(C)Sc1cc(C(F)(F)F)c(C(=O)Nc2ccc(Cl)cc2)cn1 (stereo unspecified)	HCV inhibitor 22.4µM, Pf growth 48h inconclusive, Pf growth 96h inconclusive
COC(=O)CN1C(=S)N(c2ccc(F)cc2)C(=O)C1CC(=O)Nc1ccc(F)cc1 (stereo unspecified)	Pf growth 48h 10µM, Pf growth 96h inconclusive
Cc1ccc2ccc3cccnc3c2n1	HCV inhibitor inconclusive, HCMV antiviral -77.8 (no result: Pf growth 48h, Pf growth 96h)
CN(C)c1ccc(NC(=O)CSc2nc3ccccc3c(=O)n2C2CCCCC2)cc1	HCV inhibitor inconclusive, Pf growth 48h inconclusive, HCMV antiviral inconclusive
COc1ccc(OCC(=O)Nc2nnc(S(=O)(=O)N3CCc4ccccc43)s2)cc1	none (no result: HCV inhibitor, Pf growth 48h, Pf growth 96h)
COc1cccc(/C=C(\C#N)C(=O)Nc2ccc(NC(C)=O)cc2)c1OC	none (no result: HCV inhibitor, Pf growth 48h, Pf growth 96h)
CCOC(=O)C1CCN(c2nc3ccccc3nc2C(C#N)C(=O)OCCOC)CC1 (stereo unspecified)	Pf growth 48h inconclusive, Pf growth 96h inconclusive
Cn1nccc1C(=O)N/N=C/c1c(O)ccc2ccccc12	HCV inhibitor 0.891µM, Pf growth 48h 2.62µM, HCMV antiviral -98.8, Pf growth 96h 10.4µM
Clc1cccc(N/N=C(\Cc2nc3ccccc3[nH]2)c2ccccc2)c1	HCV inhibitor inconclusive, Pf growth 48h 11.7µM, Pf growth 96h 4.15µM
Cc1cccc(-n2c3nc(=O)[nH]c(=O)c-3cc3c(Cl)cccc32)c1C	none (no result: HCV inhibitor, Pf growth 48h, Pf growth 96h)
CC1Sc2ccc(S(=O)(=O)N3CCC(C(=O)NCc4ccc(Cl)cc4)CC3)cc2NC1=O (stereo unspecified)	HCV inhibitor inconclusive, Pf growth 48h 10.4µM
COc1ccc(NC(=O)CSc2nc(-c3ccc(F)cc3)c3cccc(C)c3n2)cc1	none (no result: HCV inhibitor, Pf growth 48h, Pf growth 96h)
OC(Cc1ccnc2ccccc12)C(Cl)(Cl)Cl (stereo unspecified)	HCV inhibitor 11.2µM, HCMV antiviral -80.2 (no result: Pf growth 48h, Pf growth 96h)
Cc1cc(C)c(S(=O)(=O)/N=C2\C=C(Nc3ccc(C(=O)O)cc3)C(=O)c3ccccc32)c(C)c1	HCV inhibitor inconclusive, Pf growth 48h 9.28µM, HCMV antiviral -85.2
COc1ccc(-c2noc(-c3ccccc3C(=O)Nc3cccc(OC)c3)n2)cc1	HCV inhibitor inconclusive, Pf growth 48h inconclusive, Pf growth 96h inconclusive
C[C@]12c3[nH]c4ccc(Cl)cc4c3CCN1C(=O)[C@@H](CC(=O)NCc1cccc(C(F)(F)F)c1)C[C@@H]2C(=O)N1CCOCC1	HCV inhibitor 7.08µM (no result: Pf growth 48h, Pf growth 96h)
N#C/C(=C\c1ccc(Cl)cc1)C(=O)NCC1CCCO1 (stereo unspecified)	none (no result: HCV inhibitor, Pf growth 48h, Pf growth 96h)
C=CCc1cccc(C2Nc3ccccc3C(=O)N2O)c1O (stereo unspecified)	none
Cc1sc2ccccc2c1CC1=NCCN1	HCV inhibitor 3.16µM, Pf growth 48h inconclusive, Pf growth 96h 8.49µM!
O=C(CN1CCN(Cc2ccc(F)cc2)CC1)NCCc1ccccc1	HCMV antiviral -80.8
O=C(Cc1nc2ccccc2[nH]1)c1cccc([N+](=O)[O-])c1	HCV inhibitor 11.2µM, Pf growth 48h 11.7µM, Pf growth 96h inconclusive
C=CCNc1nc(Cl)nc(Nc2ccc([N+](=O)[O-])cc2)n1	Pf growth 96h 2.33µM
COc1ccccc1C(=O)NC1(C(F)(F)F)C(=O)Nc2c1c(=O)[nH]c(=O)n2CCc1ccccc1 (stereo unspecified)	none (no result: HCV inhibitor, Pf growth 48h, Pf growth 96h)
COC(=O)c1ccc(OC)c(CSc2nnc(-c3ccc(C(C)(C)C)cc3)o2)c1	HCV inhibitor inconclusive, Pf growth 96h 0.66µM (no result: Pf growth 48h)
Cc1cc(Nc2ccc(C(C)C)cc2)nc(-n2nc(C)cc2C)n1	HCMV antiviral -91 (no result: HCV inhibitor, Pf growth 48h, Pf growth 96h)
CCOc1ccc(/C=C2/Sc3ccc(C(=O)NCC4CCCO4)cc3N(C)C2=O)cc1OC (stereo unspecified)	HCV inhibitor inconclusive, Pf growth 48h 8.3µM, Pf growth 96h 13µM
CN(c1ccc(OCC(=O)N2CCCC2)cc1)S(=O)(=O)c1ccc(Cl)cc1	Pf growth 48h 10.4µM, Pf growth 96h inconclusive
O=C1/C(=C/c2ccc([N+](=O)[O-])cc2)C=C(c2ccccc2)N1c1ccccc1	Pf growth 96h inconclusive
COc1ccc(Cl)cc1NC(=O)Cc1ccc(NC(=O)N2CCCCc3ccccc32)cc1	none (no result: HCV inhibitor, Pf growth 48h, Pf growth 96h)
CC(C)=CC(=O)O[C@H]1[C@@H]2[C@H](C)C(=O)O[C@@H]2C[C@@H](C)[C@@H]2[C@@H](O)CC(=O)[C@]21C	HCMV antiviral inconclusive
CCOc1ccc(NC(=O)Cc2ccc(NC(=O)N3CCCCc4ccccc43)cc2)cc1	none (no result: HCV inhibitor, Pf growth 48h, Pf growth 96h)
c1ccc(CCCCc2ccncc2)cc1	HCMV antiviral -63 (no result: Pf growth 48h, Pf growth 96h)
CCc1ccc(OCC(=O)Nc2ncn[nH]2)c(Br)c1	none (no result: HCV inhibitor, Pf growth 48h, Pf growth 96h)
NNc1ncnc2sc3c(c12)CCC3	HCV inhibitor inconclusive, Pf growth 48h inconclusive, Pf growth 96h inconclusive
CN1CCN(c2nc(-c3ccccc3)nc3c2oc2ccccc23)CC1	Pf growth 48h inconclusive, Pf growth 96h 5.9µM
